{
  "source": "PubChem BioAssay AID743144",
  "about": "(Broad Institute, 2013)",
  "note": "Measured potencies and affinities stand elsewhere. Records with an inconclusive call do not appear. A number with no mark means an inactive call. How the calls were made is not given here.",
  "data": [
    {"assay": "cytotoxicity in COV362 ovarian cancer cells, dose response, cytotoxicity control for PAX8 inhibitor project, cell-based, plate reader, dry powder, SA12 (AID 743144)", "settings": "series mostly up to 35 µM; activity change, negative = cytotoxicity: at the top concentration", "values": [
      {"smiles": "COc1ccc(S(=O)(=O)N2CCCCN3[C@H](CO)[C@H](c4ccc(C#CC(C)C)cc4)[C@H]3C2)cc1", "activity change, negative = cytotoxicity": "19.2% [at 16 µM]"},
      {"smiles": "CCN(CC(=O)Nc1c(F)cccc1F)C(=O)c1cc(S(=O)(=O)N(C)C)ccc1N1CCCC1", "activity change, negative = cytotoxicity": "-10.6% [at 50 µM]"},
      {"smiles": "O=C(CCS(=O)(=O)c1ccccc1)Nc1nc2ccc(F)cc2s1", "activity change, negative = cytotoxicity": "-15.5% [at 50 µM]"},
      {"smiles": "O=C(CN1C(=O)c2ccccc2S1(=O)=O)c1ccccc1Cl", "activity change, negative = cytotoxicity": "6.01% [at 50 µM]"},
      {"smiles": "O=C1/C(=C/c2cccc(Br)c2)SC(=S)N1CCC(=O)N(CCO)c1ccccc1", "activity change, negative = cytotoxicity": "-11.7% [at 50 µM]"},
      {"smiles": "C[C@H]1CN([C@@H](C)CO)C(=O)Cc2cc(NC(=O)NC3CCCCC3)ccc2O[C@@H]1CN(C)Cc1ccc(-c2ccccc2)cc1", "activity change, negative = cytotoxicity": "21.3%"},
      {"smiles": "C[C@@H]1CN([C@@H](C)CO)S(=O)(=O)c2ccc(C#C[C@@H](C)O)cc2O[C@H]1CN(C)Cc1ccc(-c2ccccc2)cc1", "activity change, negative = cytotoxicity": "-24.5%"},
      {"smiles": "N#C[C@@H]1[C@@H](c2ccc(-c3ccccc3F)cc2)[C@@H](CO)N1C(=O)C1CCC1", "activity change, negative = cytotoxicity": "-4.33%"},
      {"smiles": "COc1ccccc1C#Cc1ccc([C@H]2[C@@H](CO)N(C(=O)C3CCCC3)[C@H]2C#N)cc1", "activity change, negative = cytotoxicity": "-0.208%"},
      {"smiles": "C[C@H](CO)N1C[C@H](C)[C@@H](CN(C)Cc2ccc(C(F)(F)F)cc2)Oc2ccc(NS(=O)(=O)c3ccc(Cl)cc3)cc2CC1=O", "activity change, negative = cytotoxicity": "3.8% [at 16 µM]"},
      {"smiles": "C[C@H](CO)N1C[C@H](C)[C@@H](CN(C)S(=O)(=O)c2ccc(Cl)cc2)OCCCC[C@H](C)Oc2ccc(NS(=O)(=O)c3ccccc3)cc2C1=O", "activity change, negative = cytotoxicity": "-35.1%"},
      {"smiles": "COCC(=O)N1[C@H](CO)[C@H](c2ccc(-c3cccnc3)cc2)[C@@H]1C#N", "activity change, negative = cytotoxicity": "2.03%"},
      {"smiles": "N#C[C@H]1N[C@H](CO)[C@@H]1c1ccc(C#Cc2ccccc2F)cc1", "activity change, negative = cytotoxicity": "11.2%"},
      {"smiles": "CC(=O)N1CCOc2ccc(S(=O)(=O)N3CCN(c4cccc(C(F)(F)F)c4)CC3)cc21", "activity change, negative = cytotoxicity": "-15.3% [at 50 µM]"},
      {"smiles": "N#C[C@@H]1[C@@H](c2ccc(-c3cccc(F)c3)cc2)[C@H](CO)N1C(=O)NC1CCCC1", "activity change, negative = cytotoxicity": "4.43%"},
      {"smiles": "Cc1ccc(S(=O)(=O)CC(CN2CCCCC2)N2CCCCC2)cc1", "note": "(stereo unspecified)", "activity change, negative = cytotoxicity": "-29.5% [at 50 µM]"},
      {"smiles": "COc1cccc(C#Cc2ccc([C@@H]3[C@@H](C#N)N(C(=O)C4CCCC4)[C@@H]3CO)cc2)c1", "activity change, negative = cytotoxicity": "1.78%"},
      {"smiles": "C[C@H](CO)N1C[C@H](C)[C@@H](CN(C)S(=O)(=O)c2ccc(-c3ccccc3)cc2)OCc2cn(nn2)CCCC1=O", "activity change, negative = cytotoxicity": "8.14%"},
      {"smiles": "N#C[C@@H]1[C@@H](c2ccc(C3=CCCCC3)cc2)[C@@H](CO)N1C(=O)NC1CCCCC1", "activity change, negative = cytotoxicity": "5.18%"},
      {"smiles": "COc1ccccc1C#Cc1ccc([C@@H]2[C@@H](C#N)N(C(=O)C3CCCCC3)[C@H]2CO)cc1", "activity change, negative = cytotoxicity": "-15.9%"},
      {"smiles": "N#C[C@H]1[C@@H](c2ccc(C3=CCCC3)cc2)[C@@H](CO)N1C(=O)NC1CCCCC1", "activity change, negative = cytotoxicity": "9.28%"}
    ]}
  ]
}
